MPTP inh: inhibitors of mitochondrial permeability transition pore | isolated mouse mitochondria, Ca2+ swelling absorbance, 30 min | inhibition, % at 10 µM | 1.4% of 360,000 active | AID 602449;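 active = inhibition of 50% or more, scaled per plate between neutral and stimulator controls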;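 note: 0% = DMSO wells given calcium and 100% = 1 mM EGTA wells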
Mdm2-MdmX inh: human Mdm2/MdmX binding inhibition | SaOS-2 split-luciferase Mdm2/MdmX complementation, luminescence | inhibition, % at 8 µM | 3% of 330,000 active | AID 485346;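 active = inhibition of at least 50% at 8 µM in the primary screen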
tim10-1 inh: tim10-1 yeast growth inhibition. S. cerevisiae tim10-1 ts strain growth, BacTiter-Glo, 24 h. 2.2% of 330,000 active. inhibition, % at 20 µM. AID 463190;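 active = inhibition of at least 40%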;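 note: mutant grown at 25 °C; 0% = DMSO wells with yeast and 100% = wells holding no yeast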
TIM10 inh: growth inhibitors of TIM10 yeast strain; S. cerevisiae TIM10 strain growth, BacTiter-Glo luminescence, 24 h; inhibition, % at 10 µM; 1.4% of 330,000 active; AID 463195;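 active = inhibition of 40% or more at the single tested concentration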;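 note: wild-type TIM10 isogenic control strain grown at permissive 25 °C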
tim23-1 inh: inhibits growth of tim23-1 mutant yeast; S. cerevisiae tim23-1 growth, BacTiter-Glo luminescence, 24 h; inhibition, % at 20 µM; 1.3% of 330,000 active;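 active = growth inhibition of the mutant yeast at or above 50%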;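 note: temperature-sensitive mutant grown at 25 °C; plate controls were DMSO-treated mutant yeast for no effect and medium wells lacking yeast for full effect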
Mdm2-MdmX conf: confirmation of human Mdm2/MdmX interaction inhibitors | inhibition, % at 8 µM | AID 489028 | Mdm2-MdmX binding, luminescent assay | 55% of 10,000 active | shares compounds with Mdm2-MdmX inh; in the data active = inhibition above about 40%
FLuc counter: counter-screen for Mdm2/MdmX inhibitors: full-length luciferase; 77% of 6,200 active; inhibition, % at 8 µM; shares compounds with Mdm2-MdmX inh; SaOS-2 full-length luciferase counterscreen, luminescence;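 active = mean inhibition at 8 µM reaching about 37%, which flags the compound as non-specific, limit read from the data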;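 note: p53-null SaOS-2 cells with luciferase driven by a doxycycline-inducible promoter; compound on cells about two nights before reading with doxycycline added after day one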
An asterisk follows results filed as active; . = not tested or not shown. Shown are actives, neighbours in structure and some others; about 6.3% of the full set was active somewhere.

SMILES | MPTP inh | Mdm2-MdmX inh | tim10-1 inh | TIM10 inh | tim23-1 inh | Mdm2-MdmX conf | others
c1ccc2c(NCCCN3CCOCC3)c3ccccc3nc2c1 | . | 84.5* | -22.0 | 4.2 | -31.7 | 79.4* | FLuc counter=5.5
Cc1ccc(C(=O)NC(=S)Nc2cc(C(F)(F)F)ccc2Cl)cc1 | -0.3 | 55.1* | -1.8 | 1.8 | -5.8 | -13.9
Cn1c(-c2ccccc2F)cc2onc(-c3ccccc3)c2c1=O | -0.3 | -18.5 | 21.9 | -0.4 | 41.7 | .
CCOc1ccccc1N1CCN(C(=O)c2ccccc2)CC1 | 0.8 | -11.2 | 26.2 | 9.1 | 17.2 | .
CCN1CCN(c2ccc(S(=O)(=O)N3CCCCC3)cc2NC(=O)/C=C/c2cc(OC)ccc2OC)CC1 | 0.4 | 100.4* | 6.9 | 16.8 | 13.7 | 44.8* | FLuc counter=63.2*
COc1cccc(NC(=O)C2(C)CCN2C(=O)Cc2cccc3ccccc23)c1 (centres undefined) | 0.1 | . | . | . | . | .
COc1cccc(OC)c1C(=O)N1CCOCC1 | -1.4 | 5.7 | 6.6 | 1.7 | 8.5 | .
CCOc1cc(-c2c(C#N)c(N)nc3c2CCc2ccccc2-3)ccc1O | -3.3 | 81.1* | 13.6 | 17.1 | 24.8 | 78.5* | FLuc counter=51.0*
COCCCN1C(=O)C(CC(=O)NCC2CCCCC2)CC(C(=O)N(C(C)C)C(C)C)=C1C (centres undefined) | -1.6 | . | . | . | . | .
COc1ccc(S(=O)(=O)NC(=O)C2(C)CCN2C(=O)CC2CC2)cc1 (centres undefined) | -0.8 | . | . | . | . | .
CN(C)c1ncnc2c1ncn2[C@H]1CN(C2CCCC2)C[C@@H](CO)O1 | -0.3 | . | . | . | . | .
O=C(O)c1cc(-c2ccc(Br)s2)nc2ccccc12 | 0.5 | -16.5 | 18.0 | -15.2 | 26.5 | .
COC1(OC)C(/C=C/c2ccc(Cl)cc2)C(C#N)(C#N)C1(OC)OC (centres undefined) | 1.2 | 88.2* | 16.9 | 12.3 | 19.3 | 56.6* | FLuc counter=22.6
O=c1[nH]c2cc([N+](=O)[O-])ccc2c2cc(Br)ccc12 | 0.6 | . | . | . | . | .
Fc1ccc(-c2nnc(NC3=NCCCCC3)o2)cc1 | -1.0 | 54.5* | 13.4 | -4.1 | 17.6 | 49.5* | FLuc counter=54.6*
COc1ccc(NC(=O)Cn2nnc(-c3ccccc3NC(=O)c3ccco3)n2)cc1 | -14.2 | 54.8* | -11.6 | -4.2 | -1.4 | 55.5* | FLuc counter=15.9
COCCN1C(=O)CN(S(C)(=O)=O)CC1(C)C(=O)NC(C)C (centres undefined) | 0.7 | . | . | . | . | .
CC1(Cc2ccccc2OC(F)(F)F)C(=O)Nc2c(Cl)ccc(Cl)c21 (centres undefined) | 0.3 | . | . | . | . | .
C[C@H](CO)N1C[C@H](C)[C@@H](CN(C)S(=O)(=O)c2ccccc2)Oc2c(NC(=O)Nc3ccc(C(F)(F)F)cc3)cccc2C1=O | -1.4 | 36.7 | 14.3 | -0.4 | 22.7 | .
O=C(c1ccco1)N1CCN(c2ncnc3sc4c(c23)CCC4)CC1 | 7.8 | 29.0 | 29.3 | 2.3 | -18.9 | .
CCCN(C(=O)CSc1nnc(-c2ccncc2)n1CCC)c1c(N)n(Cc2ccccc2)c(=O)[nH]c1=O | 0.2 | . | . | . | . | .
C=C1C(=O)C=C[C@]2(C)C[C@@H]3OC(=O)[C@](C)(O)[C@H]3C[C@@H]12 | 0.1 | 73.4* | 12.5 | 12.9 | 13.4 | 47.4* | FLuc counter=25.4
CN(C)CCCNc1c2ccccc2nc2ccccc12 | -0.6 | 100.3* | -19.7 | 6.5 | -31.6 | 99.7* | FLuc counter=51.5*
CCc1cccc(CC)c1NC(=S)NCCc1c(C)[nH]c2ccccc12 | 0.4 | 50.7* | 36.0 | 0.4 | 43.3 | 28.9
O=C(O)CN1C(=O)c2cccc(Oc3ccc(Cl)cc3)c2C1=O | -0.3 | 0.1 | 17.2 | -9.1 | 9.2 | .
SMILES | MPTP inh | Mdm2-MdmX inh | tim10-1 inh | TIM10 inh | tim23-1 inh | Mdm2-MdmX conf | others
CCC(=O)N1CCC1(C)C(=O)Nc1cnc2ccccc2c1 (centres undefined) | 1.1 | . | . | . | . | .
CN1CCN(c2ccc([N+](=O)[O-])cc2C(=O)c2ccc(Br)cc2)CC1 | -5.4 | 54.2* | 33.7 | 17.0 | 10.5 | 59.5* | FLuc counter=60.0*
Cc1ccccc1N=Nc1ccc(O)c2ncccc12 | 4.4 | . | . | . | . | .
CCOC(=O)C(c1nc2ccccc2[nH]1)n1c(-c2ccccn2)nc2ccccc21 (centres undefined) | -1.8 | . | . | . | . | .
C=CCn1c(O)c(N=NC(=S)Nc2ccccc2F)c2cc(S(=O)(=O)N3CCOCC3)ccc21 | 0.4 | 64.0* | 20.0 | 13.4 | -3.2 | 44.1* | FLuc counter=50.0*
COC(=O)c1c(-c2cccc3ccccc23)csc1NC(=O)Cc1ccc(OC)c(OC)c1 | 2.2 | 61.9* | 14.6 | 3.0 | 16.9 | 51.4* | FLuc counter=47.7*
CC(C)C[C@H](CO)Nc1nc(Nc2cccc(Cl)c2)c2ncn(C(C)C)c2n1 | -2.1 | 74.6* | 22.7 | 15.6 | 25.5 | 65.5* | FLuc counter=58.5*
Cc1nc(SCC(=O)Nc2ccc(F)cc2)c(C#N)c(C)c1CC(=O)c1ccc(Br)cc1 | 0.7 | 96.7* | -19.2 | -11.3 | -14.2 | 76.1* | FLuc counter=80.4*
CCC1(c2ccc(F)cc2)NC(=O)N(CC(=O)N2CCN(S(=O)(=O)c3ccc(C)cc3C)CC2)C1=O (centres undefined) | 1.5 | . | . | . | . | .
C=C(NC(=O)C(=C)NC(=O)c1csc(C2=NC3c4csc(n4)C4NC(=O)c5csc(n5)C([C@@](C)(O)C(C)O)NC(=O)C5CSC(=N5)/C(=C\C)NC(=O)C(C(C)O)NC(=O)c5csc(n5)[C@]3(CC2)NC(=O)C(C)NC(=O)C(=C)NC(=O)C(C)NC(=O)C(C(C)CC)NC2C=Cc3c(C(C)O)cc(nc3C2O)C(=O)OC4C)n1)C(N)=O (some centres undefined) | . | 93.9* | 19.2 | 4.5 | 0.6 | 55.8* | FLuc counter=58.0*
O=c1[nH]c(SCc2ccc(Cl)cc2)nc2ccccc12 | 2.0 | 16.1 | 18.1 | 16.4 | 11.1 | .
Cc1ccc(Cn2c(O)c(N=NC(=S)Nc3ccccc3F)c3ccccc32)cc1 | -0.6 | 57.1* | 14.0 | 7.2 | -6.7 | 60.0* | FLuc counter=48.5*
COc1cccc(CNC(=O)COC(=O)c2ccc(-c3ccc(O)cc3)cc2)c1 | -0.6 | . | . | . | . | .
Cc1onc(C(=O)N2CCN(C(c3ccccc3)c3ccccc3)CC2)c1[N+](=O)[O-] | -0.7 | 71.4* | 28.8 | 19.1 | 28.6 | 88.3* | FLuc counter=51.9*
CCOc1cc(/C=C/C(=O)Nc2ccc(C(=O)NCCN(CC)CC)cc2)ccc1OCC(C)C | 1.8 | 94.3* | -4.0 | -5.0 | 1.1 | 28.1
COc1ccccc1C(=O)C1CCCN(C(=O)Nc2ccccc2F)C1 (centres undefined) | -2.2 | -12.1 | 24.7 | 8.9 | 1.9 | .
Cc1cn(-c2cc(C(=O)Nc3ccc(C)c(NC(=O)N4CCNC4=O)c3)cc(C(F)(F)F)c2)cn1 | -1.6 | 20.4 | -6.6 | 0.7 | -1.8 | .
O=C(Cn1cnc2c(oc3ccccc32)c1=O)N1CCCc2ccccc21 | -0.1 | -11.9 | 33.2 | 33.2 | 22.6 | .
Cc1cccc(C)c1NC(=S)N=Nc1c(O)n(C)c2ccc(S(=O)(=O)N3CCOCC3)cc12 | -0.3 | 63.8* | 15.5 | 8.2 | 12.4 | 30.5
N#Cc1ccccc1/C=N/Nc1nc(-c2ccccc2)c2cc(Br)ccc2n1 | 35.0 | 55.0* | 28.1 | 33.9 | 25.1 | 3.1
CC(C)(C)OC(=O)NCc1ccc(NC(=O)c2nc[nH]c2C(=O)NCCNC(=O)c2[nH]cnc2C(=O)Nc2ccc(CNC(=O)OC(C)(C)C)cc2)cc1 | 2.0 | 74.1* | 11.1 | -2.7 | 9.0 | 23.8
